# Screens as filed in PubChem BioAssay.
# AmpC inh detg = AmpC beta-lactamase inhibition with detergent present; 0.041% of 370,000 active; AID 485294; Potency, µM (top dose mostly 114 µM), for the others: at the top dose activity change, negative = inhibition, most hits filed as inhibitors; P00811; AmpC hydrolysis of nitrocefin, absorbance 480 nm, 0.01% Triton;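 further: potency means the concentration at half of the fitted maximal effect; 0% = no-compound wells and -100% = no-enzyme wells; nearly all actives have a fitted effect of over 25% in size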
# Target sequence (P00811 whole entry, looked up): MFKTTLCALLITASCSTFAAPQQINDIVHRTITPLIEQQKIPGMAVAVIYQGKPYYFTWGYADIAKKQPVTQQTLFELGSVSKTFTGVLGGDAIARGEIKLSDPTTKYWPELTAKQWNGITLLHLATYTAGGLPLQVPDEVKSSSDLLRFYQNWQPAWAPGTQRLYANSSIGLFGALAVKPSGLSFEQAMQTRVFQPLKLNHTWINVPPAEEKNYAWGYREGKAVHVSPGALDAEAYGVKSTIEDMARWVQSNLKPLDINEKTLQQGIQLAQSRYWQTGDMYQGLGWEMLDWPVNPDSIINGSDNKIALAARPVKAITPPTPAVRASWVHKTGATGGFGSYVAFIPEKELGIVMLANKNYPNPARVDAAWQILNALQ
#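 AmpC (5.3 nM in the dispensed reagent) in 20 mM phosphate pH 7.0 with 0.01% (detergent screen) or 0.0001% Triton X-100 was preincubated with compounds for 15 min at room temperature. Nitrocefin was then added from an 800 uM solution, and hydrolysis was followed at 480 nm.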
# AmpC no deterg = inhibitors of E. coli AmpC beta-lactamase without detergent | P00811 | AmpC nitrocefin hydrolysis, absorbance 480 nm, 0.0001% Triton | Potency, µM (titrated, usually from 57.1 µM), inactives show at the highest dose activity change, negative = inhibition, usual class: inhibitors | 0.52% of 330,000 active | AID 485341;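 further: potency means the concentration at half of the fitted maximal effect; plate controls were no compound for no effect and no enzyme for full effect; nearly all actives have a fitted effect of over 20% in size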
#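 AmpC (5.3 nM in the dispensed reagent) in 20 mM phosphate pH 7.0 with 0.01% (detergent screen) or 0.0001% Triton X-100 was preincubated with compounds for 15 min at room temperature. Nitrocefin was then added from an 800 uM solution, and hydrolysis was followed at 480 nm.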
# SARS PLP yeast = inhibitors of SARS-CoV papain-like protease in yeast | Potency, µM (doses to about 32.9 µM), inactives show at the highest dose activity, positive = growth rescue, hits mostly activators | 0.19% of 330,000 active | S. cerevisiae expressing SARS-CoV PLpro, growth rescue; calls by dose curve; further: potency means the concentration at half of the fitted maximal effect; 0% is about no effect; nearly all actives have a fitted effect of over 55% in size
# Shiga toxin inh = inhibitors of Shiga toxin in Vero cells; Vero cells, Shiga toxin protein synthesis inhibition reporter; inhibition, % at 38.7 µM; 9.2% of 290,000 active; AID 2315; in the data active means inhibition mostly above about 28%, no sharp cut-off; inactive means mostly below about 43%; further: 0% is about no effect
# Cycloheximide cs = counter-screen for Shiga toxin inhibitors: cycloheximide protein synthesis inhibition. max response, %. 12% of 300,000 active. cell reporter, cycloheximide protein synthesis inhibition counterscreen; in the data active means max response mostly above about 13%, no sharp cut-off; inactive means mostly below about 14%; further: read at 38.3 µM for the half of the compounds with a filed dose; 0% is about no effect
# AMA1 RON2 block = inhibitors of Plasmodium falciparum AMA1-RON2 interaction | AlphaScreen AMA1-biotinylated RON2 peptide binding | Potency, µM (highest dose often 58.2 µM), without a hit: top-dose activity change, negative = inhibition, actives largely listed as inhibitors | 0.2% of 360,000 active | AID 720542;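 further: potency means the concentration at half of the fitted maximal effect; 0% = vehicle wells and -100% = peptide control; nearly all actives have a fitted effect of over 45% in size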
#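 AMA1 (3D7) with his tag at 25 nM final met compounds first, then biotinylated RON2 peptide at 25 nM; detection used donor plus acceptor beads, 10 µg/mL apiece, read by AlphaScreen after 30 min at room temperature.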
# Starred values were filed as active, the others as inactive; ? = inconclusive; . = no result shown; + = active, no number; [ ] = dose if it differs, or a comment. Only a selection was taken, and hits are over-represented in it overall. Unless noted, the call rests on the fitted dose curve; in most records, active means well fitted curve in the direction sought with a large enough effect; inconclusive means small, poorly fitted or top-dose-only effect, or another doubt; inactive means no such curve, though single readings can be large; an effect the other way counts as inactive or inconclusive.
SMILES,AmpC inh detg,AmpC no deterg,SARS PLP yeast,Shiga toxin inh,Cycloheximide cs,AMA1 RON2 block
CC(C)COC(=S)Nc1ccccc1,-12%,-27%,28%,17,32*,15%
CC1CCc2c(sc(NC(=O)CSc3nnc(-c4ccccc4)o3)c2C#N)C1 (configuration not stated),-16%,-31%,6%,+,23*,-7%
Cn1ncc(Br)c1C(=O)N1CCOCC1,?,-17%,3%,-4,-2,4%
COc1cccc(CC(NC(C)=O)C(=O)NC2CCN(c3c(Cc4ccccc4)c(C)nc4ncnn34)CC2)c1 (configuration not stated),0%,312%,23%,9,1,9%
OCCCCNCc1ccc(OCc2ccccc2)cc1,0%,1%,7%,34,14*,4%
COc1ccc(NC(=O)/C=C/c2ccc(Br)o2)cn1,-7%,-29%,0%,86*,20*,0%
CSc1ccc(CCNC(=O)C2=C(C)C(=O)OC23CCCCC3)cc1,21%,.,.,.,.,.
Cc1ccccc1-c1noc(-c2ccc(Cl)cc2)n1,-1%,-25%,-7%,26,24*,-2%
Cc1ccccc1-n1c(C)cc(/C=N/NC(=O)c2ccncc2)c1C,?,2%,-1%,68*,36*,35%
Cc1nc(C(=O)NNC(=O)c2cccc(Cl)c2)c(C(F)(F)F)o1,-10%,-25%,-1%,-3,-1,79%
COc1ccc(N2CCN(c3cnc4ccccc4n3)CC2)cc1,4%,-3%,0%,70*,37*,0%
CCCCC(=O)N1CCN(c2nc(-c3ccc(F)cc3)cs2)CC1,-22%,50%,0%,10,7,-15%
Cc1cc(NC(=O)c2ccc3c(c2)OCO3)ccc1NC(=O)c1ccco1,-12%,-30%,-8%,48,14*,?
CCOC(=O)C1(CC2CC2)CCN(Cc2cn(C)c3ccccc23)CC1,7%,39%,0%,18,-4,-16%
CC(C)Cc1nc2oc3c(NCc4cccnc4)ncnc3c2c2c1CCC2,-12%,10%,-5%,-19,-2,-24%
Clc1ccc(-n2cc(COCc3ccccc3)nn2)cc1,?,-19%,-3%,57*,24,31%
CC1(C(=O)NS(=O)(=O)c2ccc(Cl)s2)CCN1C(=O)Cc1cc(F)ccc1F (configuration not stated),.,.,.,.,.,-4%
CC(C)C1C(=O)N(Cc2cn(CCC3OCCCO3)nn2)CCS(=O)(=O)N1Cc1ccc(-c2cccc(N(C)C)c2)cc1 (configuration not stated),.,.,.,.,.,-24%
CC(=O)Oc1ccccc1C(=O)Oc1ccc(/C=N/n2cnnc2)cc1,?,-14%,4%,15,2,-6%
COC(=O)c1ccc(/C=N\N2CCN(Cc3ccc(C)cc3)CC2)cc1,?,-6%,5%,-12,-6,-3%
O=C(OCC(=O)N1CCc2ccccc21)c1ccccc1,-18%,-20%,0%,118*,43*,-1%
COc1cccc(NC(=O)NNC(=O)COc2ccc3ccccc3c2)c1,?,-27%,-1%,-11,2,120%
S=C(Nc1ccc(Nc2ccccc2)cc1)NC1CCCCCC1,12%,-33%,-3%,-9,-2,-19%
CCc1ccc(C(=O)CN(C#N)c2nc(C)cc(C)n2)cc1,-2%,2%,-3%,25,4,10%
COc1ccc(C(c2nnnn2Cc2ccccc2)N2CCN(C(=O)c3ccco3)CC2)cc1 (configuration not stated),?,76%,-2%,-3,28*,-14%
SMILES,AmpC inh detg,AmpC no deterg,SARS PLP yeast,Shiga toxin inh,Cycloheximide cs,AMA1 RON2 block
Cc1cccnc1NC(=O)c1ccc([N+](=O)[O-])o1,-11%,0%,12%,2,1,18%
CC1(C)Cc2c(sc3nc(SCC(=O)O)nc(N)c23)CO1,-11%,67%,?,24,-4,-8%
CCOC(=O)/C(=C/c1ccc(OC(=O)c2ccccc2)cc1)C(C)=O,-8%,-11%,-138%,39*,7,-3%
Nc1nccc(/C=C/c2c(F)cccc2Cl)n1,2%,-21%,0%,68*,28*,17%
CCOc1ccc(NC(=O)c2nsc(Cl)c2Cl)cc1,7%,-4%,-3%,94*,40*,-4%
CCN(c1ccccc1)S(=O)(=O)c1cc(NC(=O)CSc2n[nH]c(=O)[nH]c2=O)ccc1Cl,-9%,20µM*,1%,-10,-3,1%
O=C(Cn1nc(Cc2cccnc2)c2ccccc2c1=O)Nc1cccnc1Cl,-9%,-16%,-2%,-8,7,2%
CCc1ncc(CN2CCC(C(=O)Nc3ccc(-n4nc(C)cc4C)cc3)CC2)cn1,-6%,69%,-1%,12,-3,0%
Cc1ccc(SCC(CC(C)C)N2CCN(C)CCC2=O)cc1 (configuration not stated),.,.,.,72*,33*,.
CN(CC(=O)Nc1cccc(F)c1)C(=O)c1ccc2c(c1)OCCO2,?,-13%,-1%,.,.,3%
CN1C(=O)C(O)(c2sc(N)nc2-c2ccccc2)c2ccccc21 (configuration not stated),-15%,-11%,1%,18,-1,-15%
CC(=O)Nc1cccc(C(=O)/C=C/c2ccc(Br)cc2)c1,2%,-7%,-41%,-1,-5,-10%
O=c1oc2ccc(NS(=O)(=O)c3cccc4cccnc34)cc2s1,-1%,-53%,-6%,-11,-5,35%
CCOc1ccc(NC(=O)CN2C(=O)C(C)SC(C)C2=O)cc1 (configuration not stated),-6%,5%,-4%,54,25*,-6%
CN(Cc1nc(C(c2ccccc2)c2ccccc2)no1)CC1COCCO1 (configuration not stated),-4%,-13%,0%,47,15*,-14%
O=C(Nc1ccccc1-c1ccccc1)c1cccc([N+](=O)[O-])c1,12%,-22%,-14%,122*,31*,-8%
Cc1nc(-c2ccccc2)sc1CCNC(=O)C(=O)Nc1ccc2c(c1)OCCO2,3%,.,.,.,.,.
Cc1ccc(NC(=O)c2ccco2)c([N+](=O)[O-])c1,-5%,-12%,-3%,107*,41*,-16%
COC(=O)c1nc2ccc(N3CCOCC3)cc2c(C)c1C(=O)OC,?,13%,-4%,57*,22,-2%
O=C(c1ccccc1)C1NC1c1ccccc1 (configuration not stated),-3%,-24%,-1%,47*,61*,7%
CNC(=S)N1CCN(c2nc(-c3cccc(OC)c3)cs2)CC1,-7%,31%,3%,1,9.9*,-17%
O=C(NCc1ccc(Cl)nc1)c1csc([C@@H]2O[C@H](CO)[C@H](O)[C@H](O)[C@H]2O)n1,.,.,.,.,.,6%
O=c1c2ccccc2oc2cc(NCCCN3CCOCC3)ccc12,?,71%,-5%,35*,40*,10%
O=C(Oc1ccc(/C=N/O)cc1)c1ccccc1Cl,-4%,-3%[2.29 µM],-2%,69*,51*,2%
Cc1ccc(NS(=O)(=O)c2cc(-c3cc(C)no3)ccc2C(C)C)nc1,?,-18%,4%,-1,11,8%
